# Experimental data reported in PubChem BioAssay (NCI).
# About 83,000 compounds went through this panel and 20% of them were active in at least one assay; those are over-represented in the sample as a whole.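 Cells were grown in 96-well plates and exposed to the test compound at a single concentration for 48 hours; results are reported as percent growth, with values below 10 considered active.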 Unmarked numbers belong to inactive results. The source made the active and inactive calls.
# What was measured:
# Experiment in all cases: NCI-60 one-dose screen, 48 h (100 = growth as untreated, 0 = no growth, -100 = all killed)
# Settings in all cases: 10 µM unless noted
# MOLT-4 leukemia = tested on: MOLT-4 leukemia
# SR leukemia = tested on: SR leukemia
# RPMI-8226 leukemia = tested on: RPMI-8226 leukemia
# OVCAR-8 ovarian = tested on: OVCAR-8 ovarian
# OVCAR-5 ovarian = tested on: OVCAR-5 ovarian
# OVCAR-4 ovarian = tested on: OVCAR-4 ovarian
# SK-OV-3 ovarian = tested on: SK-OV-3 ovarian
# IGROV1 ovarian = tested on: IGROV1 ovarian
# OVCAR-3 ovarian = tested on: OVCAR-3 ovarian
# HS 578T breast = tested on: HS 578T breast
# NCI/ADR-RES ovarian = tested on: NCI/ADR-RES ovarian
# T-47D breast = tested on: T-47D breast
# MDA-MB-435 melanoma = tested on: MDA-MB-435 melanoma
# SW-620 colon = tested on: SW-620 colon
# MCF7 breast = tested on: MCF7 breast
# HCT-116 colon = tested on: HCT-116 colon
# HCC-2998 colon = tested on: HCC-2998 colon
# KM12 colon = tested on: KM12 colon
# BT-549 breast = tested on: BT-549 breast
SMILES,growth (MOLT-4 leukemia),growth (SR leukemia),growth (RPMI-8226 leukemia),growth (OVCAR-8 ovarian) [%],growth (OVCAR-5 ovarian) [%],growth (OVCAR-4 ovarian) [%],growth (SK-OV-3 ovarian) [%],growth (IGROV1 ovarian) [%],growth (OVCAR-3 ovarian),growth (HS 578T breast),growth (NCI/ADR-RES ovarian) [%],growth (T-47D breast) [%],growth (MDA-MB-435 melanoma),growth (SW-620 colon) [%],growth (MCF7 breast) [%],growth (HCT-116 colon),growth (HCC-2998 colon) [%],growth (KM12 colon),growth (BT-549 breast)
CNC(=O)Oc1ccc(C(C)(C)C)cc1OC(=O)NC,81.6%,87.9%,95.5%,100,108,96.3,88.4,104,102%,106%,104,98.9,97%,94.8,93.9,93%,103,99.8%,–
O=[N+]([O-])c1ccc([Se]C2CCCCC2Cl)c([N+](=O)[O-])c1 (stereo not given),73.2%,78.7%,82.8%,59.7,101,78.8,106,70.8,88.2%,22.2%,79,–,55.3%,106,91.4,46.6%,98.8,–,60.8%
COC(=O)[C@@H](C)C[C@H](Cc1ccccc1)NC(=O)c1csc([C@@H](C[C@H](C(C)C)N(C)C(=O)[C@@H](NC(=O)[C@H]2CCCCN2C)C(C)C)OC(C)=O)n1,4.52% (active),6.8% (active),8.34% (active),22.7,26.4,44.6,13.4,25.7,-24.4% (active),-2.62% (active),–,54.7,-54.7% (active),22.9,19.6,-21.2% (active),12.9,4.46% (active),-20.5% (active)
Cc1c(NS(=O)(=O)c2ccccc2)ccc([N+](=O)[O-])c1Cl,73.6%,73.8%,42.4%,74.6,89.1,47.3,71.3,72.5,42.2%,64.4%,86.3,–,39.8%,91.6,92.8,73.3%,–,70.1%,77.7%
CC(C)=CCC/C(C)=C/C=N\N=C(/N)N[N+](=O)[O-],90.9%,83.6%,93.6%,104,103,93.4,98.9,99.5,101%,99.8%,102,–,94%,106,81.1,91.1%,108,95.7%,92.8%
CN[C@]1(c2ccccc2Cl)CCCC[C@H]1NCCCN1CCN(C)CC1,98.8%,111%,97.3%,97.2,104,101,105,103,102%,94.1%,–,103,103%,99.4,102,97.8%,99.5,101%,102%
O=[N+]([O-])c1cc(I)cc([N+](=O)[O-])c1,97.1%,104%,101%,108,119,79.4,125,108,107%,122%,–,95.8,101%,106,80.7,94.8%,104,102%,101%
CC(=O)O[C@H](C[C@H](C(C)C)N(C)C(=O)[C@@H](NC(=O)[C@H]1CCCCN1C)C(C)C)c1nc(C(=O)NC2CCC(C(=O)O)CC2)cs1 (stereo not given in full),30.9%,22.3%,23.8%,59.9,85.7,72,50.9,52.9,2.22% (active),24.2%,–,50.4,-28.9% (active),32.6,18.5,34.8%,83.7,39.2%,45.6%
C=CCc1cc2c(cc1OCC)OCO2,113%,126%,112%,103,95.7,108,80.3,121,107%,93.2%,105,–,109%,102,90.9,85.5%,93.8,104%,82.6%
